Bfl-1 A1 inh: inhibitors of the anti-apoptotic protein A1, read as caspase activation; MEF A1-2A-BIM cells, Caspase-Glo 3/7 luminescence, 3 h; percent of clofoctol response, vehicle zero; caspase activation, % (concentration not given with the values); 330,000 compounds, 0.066% hits; AID 2462;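 active means over half of replicate activation scores above 10%, or exactly half above 10 with the replicate mean above 10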
VLA-4 inh: inhibition in a human VLA-4 binding assay; P13612; VLA-4 expressing cells, ligand binding flow cytometry; inhibition, % (about 7 µM as worked out from the volumes in the protocol); 330,000 compounds, 0.2% hits; AID 2557; in the data active means inhibition above about 50%
Target sequence (P13612 whole entry, looked up): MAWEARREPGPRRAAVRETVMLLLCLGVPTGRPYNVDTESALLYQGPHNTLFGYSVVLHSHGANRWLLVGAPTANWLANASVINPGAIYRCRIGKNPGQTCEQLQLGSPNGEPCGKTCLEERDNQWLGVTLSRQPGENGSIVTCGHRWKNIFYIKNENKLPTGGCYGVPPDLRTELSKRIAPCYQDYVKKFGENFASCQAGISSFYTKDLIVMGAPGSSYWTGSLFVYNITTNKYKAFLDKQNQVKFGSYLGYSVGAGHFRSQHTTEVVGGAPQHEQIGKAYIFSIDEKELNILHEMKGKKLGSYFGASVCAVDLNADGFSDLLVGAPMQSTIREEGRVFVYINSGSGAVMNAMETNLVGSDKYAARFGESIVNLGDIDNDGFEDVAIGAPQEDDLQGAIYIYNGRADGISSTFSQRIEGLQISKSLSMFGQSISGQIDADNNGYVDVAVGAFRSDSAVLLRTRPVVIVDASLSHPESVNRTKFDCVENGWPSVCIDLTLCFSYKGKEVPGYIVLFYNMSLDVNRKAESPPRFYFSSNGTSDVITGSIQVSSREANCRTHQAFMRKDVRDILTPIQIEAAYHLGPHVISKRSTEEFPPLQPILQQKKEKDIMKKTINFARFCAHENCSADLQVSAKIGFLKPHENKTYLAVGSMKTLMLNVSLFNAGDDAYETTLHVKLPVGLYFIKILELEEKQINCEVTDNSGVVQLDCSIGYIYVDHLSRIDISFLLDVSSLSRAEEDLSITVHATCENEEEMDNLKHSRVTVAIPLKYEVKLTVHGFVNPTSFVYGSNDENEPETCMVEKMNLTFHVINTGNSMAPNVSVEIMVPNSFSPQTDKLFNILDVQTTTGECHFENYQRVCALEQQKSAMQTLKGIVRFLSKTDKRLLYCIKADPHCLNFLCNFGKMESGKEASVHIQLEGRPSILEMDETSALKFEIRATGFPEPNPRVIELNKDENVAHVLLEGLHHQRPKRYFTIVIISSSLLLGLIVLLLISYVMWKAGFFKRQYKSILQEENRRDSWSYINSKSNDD
AHR act: activates the human aryl hydrocarbon receptor | P35869 | AHR-responsive luciferase reporter cells, luminescence | activation, % at 5 µM | 320,000 compounds, 2.5% hits | AID 2796; in the data active means activation above about 47%
Efflux pump mplx: blocks antifungal efflux pumps in multiplex yeast assay. S. cerevisiae Candida pump triplex, Nile Red efflux. inhibition, % at 10 µM. 330,000 compounds, 0.44% hits. AID 485275;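 active means plate passing quality check with inhibition over a set limit, or well fluorescence over plate mean plus 4 SD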;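 further: Nile Red retained in pooled yeast measured as flow cytometry median fluorescence; higher means more Nile Red kept so more efflux inhibition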
ALR H2O2 inh: inhibitors of human sulfhydryl oxidase ALR | purified ALR, DTT oxidation, H2O2 HRP-luminol luminescence | inhibition, % (test concentration not listed) | 290,000 compounds, 3.8% hits | AID 485317;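 active means mean replicate inhibition above about 79%, with every replicate also reaching it, limit read from the data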
Mot1-301 SUMO: SUMOylation pathway inhibition by Mot1-301 growth rescue | S. cerevisiae Mot1-301 growth rescue, ATP luminescence, 38.5C; percent above DMSO median, 100 means doubled | growth rescue, % at 18.8 µM | 320,000 compounds, 1% hits;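 active means every valid replicate shows activation above 250% relative to neutral control wells; inactive means the rest, any valid replicate at or below 250%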
VLA-4 mod pick: human VLA-4 allosteric modulation in cherry picked compounds; U937 cells, HUTS-21 LIBS mAb binding, flow cytometry; LDV ligand present at threefold Kd; 1,300 compounds, 2% hits; shares compounds with VLA-4 inh; inhibition, % at 6.7 µM; in the data active means inhibition above about 40%
Large screens that a line does not name were inactive (follow-up assays come after a bar, where shown); ! = a repeat was not active. A selection: hits, their analogues and other compounds. The true share with any hit is near 7.2%.

CC(C)Oc1cccc(-c2cc(C(=O)N3CCN(c4ncccn4)CC3)c3ccccc3n2)c1	none | VLA-4 mod pick inactive
CCc1c(C)nc2ncnn2c1NCCc1ccc(Cl)cc1	none
O=C(CSc1nnc(Cc2cc(=O)[nH]c(=O)[nH]2)n1-c1ccccc1)N1CCCCC1	none (no result: ALR H2O2 inh) | VLA-4 mod pick inactive
O=C(Nc1sc2c(c1C(=O)O)CCCC2)c1ccc(Cl)cc1	none (no result: ALR H2O2 inh)
COc1ccc(CN2CCOCC2)cc1OC	none
Oc1cccc2ccc(/C=C/c3ccccc3Cl)nc12	none
N#Cc1ccc(C23CC4(C2)[C@H](CN(Cc2ccc(C(F)(F)F)cc2)[C@@H]4c2ccccc2)C3c2ccccc2)cc1 (stereo not given in full)	none
COc1cccc(NC(=O)N2CCN(c3cccc(C)c3C)CC2)c1	none (no result: ALR H2O2 inh)
N#Cc1ccc(-c2csc(-c3ccno3)n2)cc1	none (no result: ALR H2O2 inh)
CCOCC(O)CNc1ccccc1 (stereo not given)	none | VLA-4 mod pick inactive
COc1ccc(-c2nc(C)ncc2-c2ccc(Cl)cc2)c(O)c1	VLA-4 inh 68 | VLA-4 mod pick inactive
Cc1ccc(-n2c(=O)c3sccc3n(CC(=O)NC3CCCCC3)c2=O)cc1	none
O=C(COC(=O)c1ccc(O)cc1)NCCC1=CCCCC1	VLA-4 inh 61 | VLA-4 mod pick inactive
COc1ccc2[nH]c(S(=O)Cc3ncc(C)c(OC)c3C)nc2c1 (stereo not given)	VLA-4 inh 54! | VLA-4 mod pick inactive
O=C(c1cc(-c2ccncc2)nc2ccc(Br)cc12)N1CCN(c2ccccn2)CC1	none | VLA-4 mod pick inactive
COc1ccc(S(=O)(=O)N2CCOCC2)cc1NC(=O)COC(=O)C1COc2ccccc2O1 (stereo not given)	none | VLA-4 mod pick inactive
Nc1nc(SCc2nc3sc4c(c3c(=O)[nH]2)CCCC4)n[nH]1	none (no result: ALR H2O2 inh)
COc1ccc(S(=O)(=O)NCc2ccccc2Cl)cc1OC	VLA-4 inh 93 | VLA-4 mod pick inactive
C=CC[C@H](CC(=O)N(CCO)Cc1ccccc1)C(=O)N[C@H](C)COC(=O)[C@@H](CC=C)CC(=O)OC(C)(C)C	none
Cc1ccccc1-n1c(O)c(/C=C/C=Nc2ccccc2)c(=O)[nH]c1=O	none
O=C(CSc1nnc(Cc2cc(=O)[nH]c(=O)[nH]2)n1-c1ccccc1)N1CCCC1	none | VLA-4 mod pick inactive
CCOC(=O)c1cc2occc2n1CCCN1C(=O)c2ccccc2C1=O	none
COc1ccc(-c2cc(C(=O)N3CCN(c4cccc(C)c4C)CC3)c3ccccc3n2)cc1OC	none | VLA-4 mod pick inactive
O=C(CCN1CCOCC1)NNC(=O)Nc1cccc(C(F)(F)F)c1	none
COc1nn(CC(=O)N2N=C(C(F)F)CC2(O)C(F)F)cc1[N+](=O)[O-] (stereo not given)	none
COc1ccc(NC(=O)C(Sc2ccccc2)c2ccccc2)c(OC)c1 (stereo not given)	none
CS(=O)(=O)Nc1ccc(C2=NN(C(=O)CCCC(=O)O)C(c3cccs3)C2)cc1 (stereo not given)	none
Nc1nnc(SCC(=O)Nc2cc(S(=O)(=O)N3CCOCC3)ccc2Cl)s1	none
Cc1cc(C)c(C#N)c(SCc2c(F)cccc2[N+](=O)[O-])n1	none
CC(C(=O)Nc1cccnc1)C1Sc2ccccc2NC1=O (stereo not given)	none
O=C(c1ccc(Cl)c(NC2=NC3CS(=O)(=O)CC3S2)c1)N1CCN(c2ccccc2)CC1 (stereo not given)	none | VLA-4 mod pick inactive
COc1cc(C(=O)OCC(=O)Nc2cc(-c3cc(C)c(C)cc3C)nn2-c2ccccc2)cc(OC)c1OC	none
CCOC(=O)C1CCN(C2CC(=O)N(c3ccc(OCC)cc3)C2=O)CC1 (stereo not given)	none | VLA-4 mod pick inactive

Screening data as filed in PubChem BioAssay.
